Only some compounds are listed: those with a hit (about 4.1% of all), similar ones and a draw of the others.
Mtb FBA inh: Mtb FBA enzyme inhibitors, primary screen, biochemical, fluorescence, strain H37Rv; purified M. tuberculosis FBA, fluorescence read-out; inhibition, % at 1 µM; hit rate 2.3% among 360,000; AID 588726, 2011; in the data active means inhibition above about 27%
Target sequence (P9WQA3 whole entry, looked up): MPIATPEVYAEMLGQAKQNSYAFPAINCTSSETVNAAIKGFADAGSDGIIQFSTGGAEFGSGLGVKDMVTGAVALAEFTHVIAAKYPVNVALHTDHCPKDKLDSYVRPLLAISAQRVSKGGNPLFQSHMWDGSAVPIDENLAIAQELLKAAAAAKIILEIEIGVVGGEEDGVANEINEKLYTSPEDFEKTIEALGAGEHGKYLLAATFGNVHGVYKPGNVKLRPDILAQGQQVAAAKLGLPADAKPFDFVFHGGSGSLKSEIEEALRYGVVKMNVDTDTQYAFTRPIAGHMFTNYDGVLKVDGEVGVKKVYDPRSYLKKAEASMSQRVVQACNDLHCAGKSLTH
Rv3671c inh: Rv3671c serine protease inhibitors, primary screen, biochemical, fluorescence polarization, M. tuberculosis H37Rv | hit rate 0.048% among 320,000 | P9WHR9 | AID 2606, 2010 | inhibition, % at 5.96 µM; in the data active means inhibition above about 38%;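 further: extracellular domain of Rv3671c used as enzyme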
RecA splice inh: Mtb RecA intein splicing inhibitors, primary screen, biochemical, fluorescence, HTS; Protein RecA (Mycobacterium tuberculosis (strain ATCC 25618 / H37Rv)), P9WHJ3; cell-free RecA intein splicing; inhibition, % (test concentration not listed); hit rate 0.75% among 290,000; in the data active means inhibition above about 30%; inconclusive means no clear call, values can overlap the other calls
GDH-TPI counter: GDH-TPI coupling enzyme inhibitors, primary screen, artefact control for M. tuberculosis FBA inhibitor project, biochemical, absorbance, full deck. GDH-TPI coupled enzyme counterscreen, NADH absorbance. inhibition, % at 4.8 µM. hit rate 1.2% among 360,000; in the data active means inhibition above about 30%
BH1578 lux ind: inducers of Vibrio cholerae quorum light production without autoinducers, primary screen, BH1578 luxS cqsA deficient, single point | V. cholerae BH1578 lux reporter, luminescence, 6 h | activation, % at 18.7 µM | hit rate 0.16% among 350,000 | AID 588436, 2011; in the data active means activation mostly above about 9.7%, no sharp cut-off; inconclusive means no clear call, values can overlap the other calls; inactive means mostly below about 3.7%
Mtb UGM inh: M. tuberculosis UGM enzyme inhibitors, primary screen, biochemical, fluorescence polarization, single point; inhibition, % at 10 µM; UDP-galactopyranose mutase (Mycobacterium tuberculosis (strain ATCC 25618 / H37Rv)), …; hit rate 0.06% among 320,000; purified UGM, fluorescence polarization probe displacement; in the data active means inhibition above about 10%, passing the limit was not always enough; inconclusive means no clear call, values can overlap the other calls
GFP chromo cs: counter-screen: blocks GFP chromophore formation, dose response, counter-screen, biochemical, fluorescence, homogeneous | shares compounds with RecA splice inh | cell-free GFP chromophore formation | EC50, µM | hit rate 83% among 2,100; call rule not given here
Each line names hits and unclear results; the compound was inactive in the other large screens (follow-up assays come after a bar, where shown).

N#Cc1nccnc1S(=O)(=O)c1cccs1	RecA splice inh 67.9 (no result: Mtb FBA inh, GDH-TPI counter, BH1578 lux ind) | GFP chromo cs 32.1
Cc1ccccc1N1C(=O)C(Cl)=C(N2CCOCC2)C1=O	RecA splice inh 59 | GFP chromo cs 12
CC(C(=O)N1CCCC1)N1CCN(S(=O)(=O)c2ccc(C(C)(C)C)cc2)CC1 (configuration not stated)	none (no result: RecA splice inh)
CCCC(C)NC(=O)CN1C(=O)c2cccc3cccc1c23 (configuration not stated)	none
CCc1ccc(S(=O)(=O)/N=C2\C=C(Nc3ccc(C(=O)O)cc3)C(=O)c3ccccc32)cc1	RecA splice inh 91.0 | GFP chromo cs 0.243
COc1ccc(/C=C/C(=O)c2ccncc2)c2ccccc12	RecA splice inh 56.9 | GFP chromo cs 22.6
COc1cccc(NC(=O)CSc2c3c(nc4ccccc24)CCCC3)c1	RecA splice inh 70 | GFP chromo cs 24
COc1ccc(OC)c(NC(=O)Cc2ccc(NC3=NC4CS(=O)(=O)CC4S3)cc2)c1 (configuration not stated)	RecA splice inh 38.0 | GFP chromo cs inactive
Cc1cc(NC(=O)c2cc(-c3ccccc3C)nc3ccccc23)no1	none
CCOc1ccc(S(=O)(=O)Nc2cccc(C(=O)NCC(c3ccco3)N3CCCC3)c2)cc1 (configuration not stated)	none (no result: RecA splice inh)
CN(C(=O)CCCN1C(=O)c2cccc3cccc(c23)C1=O)c1ccccc1	none
Cc1ccc(S(=O)(=O)/N=C2\C=C(Nc3cccc(C(=O)O)c3)C(=O)c3ccccc32)c(C)c1	RecA splice inh 82.3 | GFP chromo cs inactive
COc1ccc(C(=O)N/N=C\c2coc3ccc(Cl)cc3c2=O)cc1	RecA splice inh 37 | GFP chromo cs 38
O=C(O)COc1ccc(/C=C2/SC(=S)N(Cc3ccccc3)C2=O)cc1	RecA splice inh 53 | GFP chromo cs 36
CC(C)(C)C(=O)NC1CC2CCCC(C1)N2C(=O)Nc1ccc(Cl)cc1 (configuration not stated)	none
C#CCOCCOCCOCCNc1nc(N2CCN(C(=O)[C@H](CCCCN)n3cc([C@@H](N)CC(N)=O)nn3)CC2)nc(N2CCN(C(=O)[C@H](CCCCN)n3cc([C@@H](N)CC(N)=O)nn3)CC2)n1	none (no result: RecA splice inh)
CNC(=O)c1ccc(NC(=O)c2cc(S(=O)(=O)N(C)C)ccc2N2CCCC2)cc1	none (no result: RecA splice inh)
COc1cccc(CN(C)C(=O)C2CCN(S(=O)(=O)c3cccs3)CC2)c1OC	none (no result: RecA splice inh)
Cc1nc(C(F)(F)F)ccc1C(=O)N1CCCC1(C)C(=O)NCC(C)C (configuration not stated)	none (no result: Rv3671c inh, RecA splice inh, Mtb UGM inh)
Nc1ccc2ncccc2c1	RecA splice inh 70.1 | GFP chromo cs 16
O=C1c2[nH]nc(-c3ccccc3O)c2C(c2cccc(Cl)c2)N1Cc1ccco1 (configuration not stated)	RecA splice inh 34 | GFP chromo cs inactive
CC1=NNC(=O)/C1=C\c1cn(-c2ccccc2)nc1-c1cccs1	RecA splice inh 97 | GFP chromo cs 2.8
CC1(C)Cc2nc(NCCN3CCOCC3)c(C#N)cc2CO1	none
O=C(NC1CCCC1)C(c1ccc(Cl)cc1)N(Cc1ccc(F)cc1)C(=O)CCl (configuration not stated)	RecA splice inh 67 | GFP chromo cs 2.7
CCc1ccc(S(=O)(=O)Nc2ccc(O)c3ccccc23)cc1	RecA splice inh 92.0 | GFP chromo cs 0.151
N#Cc1c(C#N)c(O)c2ccccc2c1O	RecA splice inh 84 | GFP chromo cs 2.4
Cc1ccc(S(=O)(=O)/N=C2\C=C(Nc3ccc(O)cc3)C(=O)c3ccccc32)cc1	none (no result: RecA splice inh)
Cc1c(N2C(=O)c3ccc(F)cc3C2=O)c(=O)n(-c2ccccc2)n1C	none
COc1ccc(NC(=O)C2C3C=CC4(O3)C2C(=O)N(CCCN2CCCC(C)C2)C4C(=O)NC2CCCCC2)cc1 (configuration not stated)	none (no result: RecA splice inh)
Cc1ccc(N2C(=O)C(Cl)=C(N3CCOCC3)C2=O)c(C)c1	RecA splice inh 60 | GFP chromo cs 11
O=C(O)c1ccccc1Nc1cc(Cl)c2nonc2c1[N+](=O)[O-]	RecA splice inh 90 | GFP chromo cs 2.6
Cc1ccccc1C(=O)OCC(=O)N(C)c1c(N)n(Cc2ccccc2)c(=O)[nH]c1=O	none (no result: RecA splice inh)
